Experimental data taken from PubChem BioAssay (NCI).
Compounds without any hit were thinned out: in the full panel of roughly 83,000, 20% have a hit.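 A percent growth of 40 corresponds to 60% growth inhibition; 0 means no net growth; -100 means all cells died. Active threshold: below 10.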 A number with no mark means an inactive call. Activity calls are given as the source filed them.

How the values were obtained:
Assay in all cases: NCI-60 one-dose screen, 48 h (100 = growth as untreated, 0 = no growth, -100 = all killed)
Conditions in all cases: 10 µM unless noted
NCI-H23 lung = system: NCI-H23 lung
NCI-H226 lung = system: NCI-H226 lung
NCI-H322M lung = system: NCI-H322M lung
HOP-62 NSCLC = system: HOP-62 NSCLC
NCI-H460 lung = system: NCI-H460 lung
HOP-92 NSCLC = system: HOP-92 NSCLC
NCI-H522 lung = system: NCI-H522 lung
A549/ATCC NSCLC = system: A549/ATCC NSCLC
786-0 renal = system: 786-0 renal
COLO 205 colon = system: COLO 205 colon
DU-145 prostate = system: DU-145 prostate
K-562 leukemia = system: K-562 leukemia
MALME-3M melanoma = system: MALME-3M melanoma
MDA-MB-231 breast = system: MDA-MB-231 breast
RXF 393 renal = system: RXF 393 renal
SF-268 CNS = system: SF-268 CNS
SF-295 CNS = system: SF-295 CNS
SF-539 CNS = system: SF-539 CNS
M14 melanoma = system: M14 melanoma

Row | SMILES | growth (NCI-H23 lung) [%] | growth (NCI-H226 lung) [%] | growth (NCI-H322M lung) [%] | growth (HOP-62 NSCLC) [%] | growth (NCI-H460 lung) | growth (HOP-92 NSCLC) | growth (NCI-H522 lung) | growth (A549/ATCC NSCLC) [%] | growth (786-0 renal) | growth (COLO 205 colon) | growth (DU-145 prostate) [%] | growth (K-562 leukemia) [%] | growth (MALME-3M melanoma) [%] | growth (MDA-MB-231 breast) [%] | growth (RXF 393 renal) | growth (SF-268 CNS) [%] | growth (SF-295 CNS) [%] | growth (SF-539 CNS) [%] | growth (M14 melanoma) [%]
1 | CCN(Cc1ccc(CN(CC)C(=O)C(Br)Br)cc1)C(=O)C(Br)Br | 43.3 | 59.1 | 26.3 | 74.8 | 2.41% (active) | 60.7% | 32.5% | 25.2 | 59.4% | 3.56% (active) | 14.1 | 27.1 | 52.6 | 28.2 | 67.9% | 51.6 | 45.9 | 53.6 | 24.9
2 | O=C1CCCCN1CCCCC#Cc1ccccc1C#Cc1ccccn1 | 101 | 92 | 85.7 | 101 | 115% | 73.2% | 112% | 112 | 102% | 103% | 109 | 93.6 | 100 | 102 | 56.6% | 107 | 109 | 103 | 112
3 | CCCCC[C@@H]1Cc2cc(O)c(C(=O)O)c3c2[C@H](C[C@@]2(CCCO2)O3)O1 | 103 | 110 | 121 | 93.6 | 121% | 4.89% (active) | 89.7% | 105 | 103% | 112% | 111 | 58.1 | 121 | 101 | 73.4% | 116 | 101 | 103 | 103
4 | O=C(O)c1ccc(-n2cc(CNc3ccc(C(F)(F)F)cc3)c(-c3ccccc3)n2)cc1 | 91.6 | 104 | 101 | 90.5 | 94.3% | 83.8% | 94.3% | 72.5 | 99.1% | 107% | 95.9 | 80.6 | 91.3 | 102 | 99.4% | 91.4 | 75 | 99.9 | 89
5 | COc1ccc(N=C2NN=C(c3ccc(F)cc3)CS2)cc1OC | 104 | 78.5 | 96.4 | 96.3 | 107% | 72.8% | 89% | 92.4 | 88% | 98.7% | 103 | 107 | 104 | 91.6 | 78.3% | 116 | 90.8 | 102 | 105
6 | O=C(CSc1nc(-c2ccc(Cl)cc2)cn1-c1ccc(Cl)cc1)c1ccc(Br)cc1 | 77.1 | 68.4 | 94.2 | 48.3 | 50.8% | 43.9% | 58.8% | 59.2 | 34.7% | 81.7% | 90.9 | 86.4 | 94 | 60.1 | 67.9% | 78.1 | 52.1 | 84.7 | 89.1
7 | Cc1ccc2nc(-c3c(N)n[nH]c3CCCO)[nH]c(=O)c2c1 | 105 | 97.5 | 107 | 92.1 | 110% | 82.8% | 114% | 103 | 101% | 105% | 121 | 102 | 137 | 99.5 | 167% | 104 | 114 | 96.4 | 102
8 | C=C1C(=O)O[C@H]2[C@H]1CC/C(COC(=O)NCCc1cccc(OC)c1)=C\CC[C@@]1(C)O[C@@H]21 | 75.1 | 41.3 | 91.7 | 66.6 | 74.5% | 44% | -30.8% (active) | 79.2 | 5.24% (active) | -35.3% (active) | 16.5 | 11.5 | 85.3 | 29.4 | -2.81% (active) | 55.4 | 89.2 | 38.9 | 29.9
